# Reference: PubChem BioAssay AID1345083 (National Center for Advancing Translational Sciences (NCATS), 2018)
# The campaign covered roughly 94,000 compounds. About 6,200 (6.6%) were called active. Not shown: some 31% with an inconclusive outcome. The call rests on the fitted dose curve; in most records, active means well fitted inhibition curve with a large enough effect; inconclusive means small, poorly fitted or top-dose-only effect; inactive means flat fitted curve, though single readings scatter. The entries come from a sample that favours actives as a whole.
# Assay: Cytotoxic Profiling in HEK 293 Cell Line of Diverse Libraries Using Quantitative High-Throughput Screening; further: nearly all actives have a fitted effect of over 60% in size
# Conditions: HEK 293 viability, ATP luminescence (CellTiter-Glo), 48-72 h; series mostly up to 115 µM; activity change, negative = cytotoxicity: at the top concentration
# Source text: Cell-based phenotypic screening is a commonly used approach to discover biological pathways, novel drug targets, chemical probes and high-quality hit-to-lead molecules. Many hits identified from high-throughput screening campaign are ruled out through a series of follow-up potency, selectivity/specificity, and cytotoxicity assays. Prioritization of molecules with little or no cytotoxicity for a more in-depth downstream evaluation influence the future direction of projects, so cytotoxicity profiling of the screening libraries at early stage is essential for increasing the likelihood of candidate success. In this study, we analyzed results from a cell-based cytotoxicity screening campaign, comprising nearly 10,000 compounds in NCATS annotated libraries, and over 100,000 compounds in a diversity library, evaluated in four normal cell lines (HEK 293, NIH 3T3, CRL-7250 and HaCat) and a cancer cell line (KB 3-1, a HeLa subline) with overall screening outcomes, hit rates, pan-activity and selectivity. For the annotated library, we also examined the primary targets and mechanistic pathways regularly associated with cell death. To our knowledge, this is the first study to use high-throughput screening to profile large libraries for cytotoxicity assessment in both normal and cancer cell lines. In summary, the results generated here constitutes a valuable resource for the scientific community and provides insight on identifying cytotoxic compounds with particular mechanisms of action, and prioritizing compounds with suitable cytotoxicity profile for further evaluation.
# HEK 293 cells were seeded into white 1536-well plates using a Multidrop Combi peristaltic dispenser (ThermoFisher, Waltham, MA) at a density of 250 cells/well in 5 uL of medium respectively. A pintool (Kalypsys) was used to transfer 23 nL of compound solution to the 1536-well assay plates. After 48 or 72 hr incubation at 37 degree Celsius, 5% CO2 and 95% humidity, 2.5 uL of CellTiter-Glo (Promega) was dispensed into each well using a dispenser (Aspect Automation, St. Paul, MN) with solenoid valves (Lee Valves, Westbrook CT). Plates were left at room temperature for 10 min before imaging the ATP-coupled luminescence using a ViewLux microplate imager (PerkinElmer, Waltham, MA).
# On the % scale 0 is the no-effect control and ±100 the full control effect; potency means the concentration at half of the fitted maximal effect.
Structure (SMILES),Potency,"activity change, negative = cytotoxicity",outcome
O=C(NCCc1cnccn1)c1coc(COc2cccc(C(F)(F)F)c2)n1,–,-2.53% (inactive),–
COc1ccc(-c2nc(CN3CCOC(CN)C3)c(C)o2)c2ccccc12 (configuration not stated),31.6 µM (active),–,–
OC1CC(c2cc(N3CCC(c4nnc5n4CCCCC5)CC3)ncn2)C1 (configuration not stated),–,2.4% (inactive),–
Cc1nnc2ccc(N3CCC(NC(=O)c4ccccc4Cl)C3)nn12 (configuration not stated),–,-3.86% (inactive),–
CCCC(NC(C)=O)C(=O)Nc1cccc(NC(=O)Cc2ccccc2)c1 (configuration not stated),–,-5.42% (inactive),–
CN1C(=O)CCC2(CNC(=O)C3CCC3)CCC=C12 (configuration not stated),–,-10.2% (inactive),–
CC(=O)N1CCC(N2CCC[C@H]2c2nc(-c3ccc(-c4cncnc4)nc3)no2)CC1,–,-10.2% [at 172 µM] (inactive),–
CCCNC(=O)CCC1CCN(C(=O)c2ccc(C)cc2)CC1,–,5.93% (inactive),–
NC(=O)c1cccnc1OC1CCNCC1,–,5.73% (inactive),–
CO[C@H]1C(=O)N(C2CCN(S(=O)(=O)c3c(C)nn(C)c3C)CC2)[C@H]1c1ccncc1,–,-4.47% (inactive),–
COc1ccc(CCC(=O)N2CCCC(c3nc(-c4cccnc4)no3)CCNC(=O)CC2)cc1 (configuration not stated),–,-15.1% (inactive),–
O=[S+]([O-])(Nc1cccnc1)c1ccc2c(c1)OCCN(Cc1cscn1)C2,–,-16.3% [at 172 µM] (inactive),–
Cc1ccc(S(=O)(=O)N[C@@H]2CCOC[C@H]2OCC(=O)O)cc1,–,0.393% (inactive),–
CCCNC(=O)NC1CCN(C(=O)N2CC3CC(C2)[C@H]2CCCC(=O)N2C3)CC1 (some centres not stated),–,1.71% (inactive),–
CCn1cc(S(=O)(=O)N2C[C@@H](Oc3ccccc3)C[C@@H]2C(=O)N2CCOCC2)cn1,–,2.71% (inactive),–
COCCn1c(=O)n([C@H]2CCCN(C(=O)c3cc(C)n(C)n3)C2)c2ncccc21,–,0.0693% (inactive),–

Structure (SMILES),Potency,"activity change, negative = cytotoxicity",outcome
O=C(NCc1ccccc1)c1ccc2nc(-c3ccnc(Cl)c3)oc2c1,–,-0.349% [at 172 µM] (inactive),–
COC(=O)C1=CN(CC(=O)Nc2cccc(OC)c2)S(=O)(=O)N=C1C,–,-21.2% (inactive),–
Cn1ncc2c(C(=O)NCc3ccccc3)cc(-c3ccc(C(F)(F)F)cc3)nc21,79.4 µM (active),–,–
CN(C)[C@@H]1CO[C@H](CNS(=O)(=O)c2ccccc2)[C@H]1O,–,–,inactive [at 172 µM]
CCc1cc(=O)n(CC(=O)Nc2cccc(C(C)=O)c2)c(-c2ccccc2)n1,25.1 µM (active),–,–
O=C([C@@H]1C[C@H](Oc2cccnc2)CN1C(=O)Cc1cccc(F)c1)N1CCCC1,–,1.61% (inactive),–
O=C(NCc1ccco1)C1CCCN(c2cnn(Cc3ccccc3)c(=O)c2)C1 (configuration not stated),–,-10.3% (inactive),–
N#Cc1ccc(CN2CCC[C@H]2c2nc(-c3ccc(F)cn3)no2)cc1,–,-15.4% [at 172 µM] (inactive),–
O=C(NCCCc1ccccc1)c1n[nH]c2c1CN(C(=O)C1CC1)CC2,11.2 µM (active),–,–
Cc1ccc(CNC(=O)N2CCC3(CC2)CC(N(C2CC2)S(C)(=O)=O)CCO3)cc1 (configuration not stated),–,–,inactive
COc1ccc(CCC(=O)N2CCCC(n3c(C)cnc3C3CCOCC3)C2)cc1 (configuration not stated),–,-23.1% (inactive),–
O=C1NC2(Cc3ccccc31)CN(Cc1cscn1)C2,–,–,inactive [at 172 µM]
O=C(NCCC1CCN(C(=O)Nc2cc(F)ccc2F)CC1)c1cc(F)ccc1F,–,-7.51% (inactive),–
COc1cccc(-c2cc(C(=O)Nc3cccc(Cl)c3)c3cnn(C)c3n2)c1,39.8 µM (active),–,–
CC1=C[C@@H](CNCC(C)C)[C@H](C(C)C)C[C@H]1Cc1nc2c(C)cccc2[nH]1,39.8 µM (active),–,–
O=C1CCN(C(=O)c2nccc3ccccc23)CCOCCN1,–,-0.481% (inactive),–
